CYP2C9 inh: human CYP2C9 inhibition | CYP2C9 Supersomes, luciferin-H conversion, luminescence | inhibition, % at 5 µM | hit rate 20% among 96,000;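 active means blocking of liver enzyme CYP2C9 beyond about 50% at 5 µM, limit read from the data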
CYP2C9 activ: CYP2C9 (human) activation; P11712; recombinant CYP2C9, luciferin-H conversion, luminescence; hits give high values; factor 1 = untreated enzyme, 0 = blocked; activation factor at 5 µM; hit rate 1.4% among 96,000;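 active means activation factor of 2 or more for CYP2C9 at a 5 µM dose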
Cav32 inh: blocks human Cav3.2 T-type calcium channel | Cav3.2-expressing cells, Fluo-4 calcium fluorescence FDSS; hits give low values | hit rate 4% among 100,000 | O95180 | B-score at 10 µM;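 active means single-dose well whose peak fluorescence ratio is a statistical outlier from its plate by either plate-standardised score or position-corrected B-score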
CYP2C19 inh: human CYP2C19 inhibition; P33261; CYP2C19 Supersomes, luciferin-H EGE luminescence, 30 min; inhibition, % at 5 µM; hit rate 21% among 96,000;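 active means CYP2C19 inhibition above a set limit at 5 µM in the primary screen, cut at about 50% in these data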
Target sequence (P33261 whole entry, looked up): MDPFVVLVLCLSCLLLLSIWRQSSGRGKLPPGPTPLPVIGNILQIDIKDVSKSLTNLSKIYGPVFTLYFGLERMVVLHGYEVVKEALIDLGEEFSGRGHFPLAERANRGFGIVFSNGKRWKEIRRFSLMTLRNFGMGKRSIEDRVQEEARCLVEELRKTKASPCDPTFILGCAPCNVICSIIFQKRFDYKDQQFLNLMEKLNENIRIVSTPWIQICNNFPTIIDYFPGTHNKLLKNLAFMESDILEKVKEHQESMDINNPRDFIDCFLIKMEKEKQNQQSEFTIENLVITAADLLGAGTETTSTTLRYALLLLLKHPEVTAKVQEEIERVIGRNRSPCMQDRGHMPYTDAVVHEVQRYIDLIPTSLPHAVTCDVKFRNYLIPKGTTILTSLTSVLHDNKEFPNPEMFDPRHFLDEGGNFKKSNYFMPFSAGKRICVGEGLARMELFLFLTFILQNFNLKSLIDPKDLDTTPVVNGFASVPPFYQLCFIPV
CYP2C19 act: cytochrome P450 2C19 (human) activation; P33261; recombinant CYP2C19, luciferin-H EGE luminescence; hits give high values; 0 = fully inhibited enzyme, 1 = untreated enzyme; activation factor at 5 µM; 96,000 tested, under 10 active; AID 1025;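 active means activation factor of at least 2 at 5 µM in the primary screen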
Of the large screens only hits and unclear results are named; the others gave an inactive call. In the library only some 27% were active in any assay of this set; here they are far more common.

CCOc1ccc(CCNC(=O)Cn2c(=O)oc3ccccc32)cc1OCC	CYP2C9 inh 62, CYP2C19 inh 84
O=C(COc1ccc(Cl)cc1Cl)N1CCCN(C(=O)COc2ccc(Cl)cc2Cl)CC1	Cav32 inh -4.6
CN(C)C(=O)c1cn(-c2ccccc2)nc1-c1cccs1	none
CCOC(=O)c1c(NC(=S)NC(=O)c2cnn(CC)c2)sc2c1CCC(C)C2 (stereo not drawn)	none
COc1ccc(CN(C(=O)c2cnccn2)C(C(=O)Nc2ccc(F)cc2)c2ccccc2)cc1 (stereo not drawn)	none (no result: CYP2C9 inh, CYP2C9 activ, CYP2C19 inh, CYP2C19 act)
Cc1ccc(CNc2nc3ccccc3s2)s1	CYP2C19 inh 51
CC(=O)c1cccc(NC(=O)CCOc2ccccc2)c1	none
Cc1noc(NS(=O)(=O)c2ccc(NC(=O)c3ccc(Br)o3)cc2)c1C	none
CCOC(=O)c1c(NC(=O)CSc2nnc(-c3ccccc3C)n2C)sc(C(C)=O)c1C	CYP2C9 inh 95.0, CYP2C19 inh 84.4
O=C(COc1ccccc1)c1cn(CC(=O)N2CCOCC2)c2ccccc12	CYP2C9 inh 70.7
Cc1nc(N)sc1N=Nc1ccc(Br)cc1	none (no result: Cav32 inh)
O=c1nc2ccccc2c(NS(=O)(=O)c2ccccc2)n1-c1ccccc1	none
CCN(CC)S(=O)(=O)c1ccc(NC(=O)Cn2c(=O)sc3ccccc32)cc1	CYP2C9 inh 70, Cav32 inh -6.1
CCCCC(CC)C(=O)NCCCN1CCN(CCCNC(=O)C(CC)CCCC)CC1 (stereo not drawn)	Cav32 inh -7.29
CC(C)(C)c1cc(-c2ccco2)c(C#N)c(SCC#N)n1	CYP2C9 inh 95
CCN(CC)C(=O)COC(=O)c1cc(-c2ccc(OC)cc2)nc2ccccc12	CYP2C9 inh 98, CYP2C19 inh 91
COc1ccc(CNC(=O)c2noc3c2CCCCC3)cc1	none
CCN(CC)c1ccc(NC(=O)c2ccc(Br)o2)c(C)c1	CYP2C9 activ 2.4
Cc1c(Cl)cccc1NC(=O)CCCN1C(=O)CCC1=O	none (no result: Cav32 inh)
CC(NC(=O)C1CCCN(S(=O)(=O)c2cccc3nonc23)C1)c1ccccc1 (stereo not drawn)	CYP2C9 inh 53.4
CC(C)CSc1nc2ccccc2n1CC(N)=O	none
CS(=O)(=O)Nc1ccc(C(=O)NCc2ccco2)cc1	none
O=C(NC1CCCCCC1)C1CCN(S(=O)(=O)c2ccc(F)cc2)CC1	none
COc1ccc(NC(=O)C2CCCCN2S(=O)(=O)c2ccc(F)cc2)cc1 (stereo not drawn)	CYP2C19 inh 68.4
COCCn1c(C2CCCCC2)nc2sc3ccccc3c(=O)c2c1=O	CYP2C9 inh 77, CYP2C19 inh 61 (no result: Cav32 inh)
COc1cccc(C(=O)NC2CCN(C(=O)N3CCCCC3)CC2)c1	none
O=C(COc1ccc(Cl)cc1Cl)NC1CCSC1=O (stereo not drawn)	CYP2C9 inh 60, CYP2C19 inh 96
O=C(Nc1nccs1)c1cccc(S(=O)(=O)N2CCOCC2)c1	none (no result: CYP2C9 inh, CYP2C9 activ, CYP2C19 inh, CYP2C19 act)
Nc1cc(=O)[nH]c(SCc2ccc(Cl)cc2)n1	none
CCn1c(Cc2ccccc2)nnc1SCC(=O)Nc1ccc(N2CCOCC2)c(Cl)c1	CYP2C9 inh 58, CYP2C19 inh 80
Clc1cccc(Cl)c1CO/N=C/c1c(-c2ccccc2)nc2n1CCS2	CYP2C9 inh 73
O=C(Nc1nnc(-c2cccs2)o1)c1cccc(Oc2ccccc2)c1	Cav32 inh -8.3
COc1cccc(C(=O)Nc2nnc(-c3cccs3)s2)c1	CYP2C9 inh 70
Cc1cc(C(=O)OCC(=O)Nc2nc(-c3ccccc3)cs2)c(C)o1	none
CC(C)n1c(SCc2ccc(Cl)cc2)nc2c1c(=O)[nH]c(=O)n2C	CYP2C19 inh 50
Cc1nnc(NC(=O)CSc2nccn2C)s1	none (no result: CYP2C9 inh, CYP2C9 activ, CYP2C19 inh, CYP2C19 act)
COC(=O)CN1C(c2ccccc2)=Nc2ccc(Cl)cc2C1c1ccccc1 (stereo not drawn)	Cav32 inh -6.71
CCOC(=O)Cn1c(-c2nonc2NC(=O)c2ccccc2F)nc2ccccc21	CYP2C9 inh 92
C[N+]1(CC(=O)OCCCc2ccccc2)CCOCC1	none
Cc1ccccc1Cn1nnc(C(=O)Nc2cccc(C)c2C)c1N	CYP2C19 inh 54.3 (no result: Cav32 inh)
Cc1cc(N)n(-c2ncnc3scc(-c4ccccc4)c23)n1	none (no result: Cav32 inh)
CC(C)CNS(=O)(=O)c1cc(C(=O)N2CCOCC2)c(Cl)cc1Cl	none
C=CCNC(=O)c1onc(CSc2ccc(F)cc2)c1C(=O)NCCOC	CYP2C19 inh 98
CC(=O)N(CC1CCCO1)c1nnc(-c2cnccn2)s1 (stereo not drawn)	none
COc1ccccc1NC(=O)CSc1nnc(C)o1	none
O=C(Nc1nnc(Cc2ccc(Cl)cc2)s1)c1ccco1	CYP2C9 inh 63
O=C(CSc1ncn[nH]1)OCN1C(=O)c2ccccc2C1=O	none
CC1(c2nnc(-c3ccc(F)cc3)o2)CC(c2ccncc2)=NO1 (stereo not drawn)	none (no result: CYP2C9 inh, CYP2C9 activ, CYP2C19 inh, CYP2C19 act)
Cc1ccccc1Cn1cc(NC(=O)COc2ccccc2)cn1	none
COc1ccccc1N(CC(=O)NC1CCCCC1)C(=O)CCC(=O)Nc1ccccn1	CYP2C9 inh 60, CYP2C19 inh 64
COc1ccc(-n2c(SCc3ccc(C#N)cc3)nnc2-c2ccccn2)cc1	none
CCCC1C(C(=O)OCC)=C(C)NC(C)=C1C(=O)OCC	CYP2C9 inh 68, CYP2C19 inh 94 (no result: Cav32 inh)
COc1ccc(C2C(C#N)=C(C)NC3=C2C(=O)c2ccccc23)cc1 (stereo not drawn)	none
C(=N\Nc1nc(-c2ccccc2)cs1)/c1cccnc1	CYP2C9 inh 88.7, CYP2C19 inh 92.9
O=C(CSc1nc2c(sc3ccccc32)c(=O)n1CCc1ccccc1)NCc1ccco1	CYP2C9 inh 52
COc1ccc(C(=O)Nc2nc(-c3cccs3)cs2)cc1	Cav32 inh -8.9
COC(=O)c1ccccc1NC(=O)CSc1nc(O)cc(=O)n1C1CCCC1	CYP2C9 inh 74
COC(=O)c1ccccc1NC(=O)Cn1ccnc1	CYP2C9 inh 84, CYP2C19 inh 100
Cn1cc(C(c2ccccn2)c2cn(C)c3ccccc23)c2ccccc21	CYP2C9 inh 96, Cav32 inh -6.6
N#Cc1ccccc1NC(=O)COC(=O)c1ccc(S(=O)(=O)N2CCCC2)cc1	none
O=C(O)c1cccc(NC(=S)NC(=O)C(c2ccccc2)c2ccccc2)c1	CYP2C9 inh 82
Cc1ccc(Nc2nc(-c3ccc(S(=O)(=O)N4CCOCC4)cc3)cs2)cc1	none (no result: CYP2C9 inh, CYP2C9 activ, CYP2C19 inh, CYP2C19 act)
Fc1ccc(C[n+]2csc3ccccc32)cc1	CYP2C9 inh 60.3
O=C(N[C@@H](Cc1ccccc1)C(=O)NC1CCCCCC1)c1ccco1	none
Cc1ccc(S(=O)(=O)N2c3ccccc3OCC2c2ccccc2)cc1 (stereo not drawn)	none (no result: CYP2C9 inh, CYP2C9 activ, CYP2C19 inh, CYP2C19 act)
CCC(C)NC(=O)NC(=O)N(C1CCCCC1)S(C)(=O)=O (stereo not drawn)	none
O=c1cc(N2CCC3(CC2)OCCO3)[nH]c(=O)n1-c1ccc(Br)cc1	none (no result: CYP2C9 inh, CYP2C9 activ, CYP2C19 inh, CYP2C19 act)
CCCNC(=O)c1onc(CSc2ccc(Cl)cc2)c1C(=O)NCCOC	none (no result: CYP2C9 inh, CYP2C9 activ, CYP2C19 inh, CYP2C19 act)
O=C1c2ccccc2C(=O)N1CCc1csc(-c2cccc(F)c2)n1	CYP2C9 inh 52, CYP2C19 inh 100
CCOC(=O)c1cc(OC(=O)c2cccs2)n(-c2ccccc2)n1	none
